Compound activity deposited in PubChem BioAssay by National Center for Advancing Translational Sciences (NCATS).
PNC assembly inh: High Content Assay for Compounds that inhibit the Assembly of the Perinucleolar Compartment | PC3M PTB-GFP, PNC prevalence imaging, 16 h; hits give low values | activity change (PNC), negative = inhibition, % at 10 µM | 140,000 tested, 3.1% active | AID 2417, 2010;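 active = readout at or below -70, meaning at least 70% loss of cells showing the perinucleolar compartment, a nuclear body marking cancer cells; inconclusive = readout between -30 and a set limit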;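 also: plate controls were DMSO wells for no effect and camptothecin positive control wells for full effect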
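PC3M cells stably expressing PTB-GFP, 750–1000 cells/well, treated 16 h at 37 °C with compound (23 nl of library stock), in duplicate. After paraformaldehyde fixation and Hoechst stain, imaged at 20x; PNC prevalence scored by image analysis.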
HPGD block: qHTS Assay for Inhibitors of HPGD (15-Hydroxyprostaglandin Dehydrogenase); 15-hydroxyprostaglandin dehydrogenase [NAD(+)] (Homo sapiens), P15428; purified HPGD, NADH fluorescence kinetic, PGE2 substrate; Potency, µM, without a hit: at the highest dose activity change, negative = inhibition, hits mostly inhibitors; 150,000 tested, 4.3% active; AID 894, 2007; also: potency is read from the fitted curve at half-maximal effect
Target sequence (P15428 whole entry, looked up): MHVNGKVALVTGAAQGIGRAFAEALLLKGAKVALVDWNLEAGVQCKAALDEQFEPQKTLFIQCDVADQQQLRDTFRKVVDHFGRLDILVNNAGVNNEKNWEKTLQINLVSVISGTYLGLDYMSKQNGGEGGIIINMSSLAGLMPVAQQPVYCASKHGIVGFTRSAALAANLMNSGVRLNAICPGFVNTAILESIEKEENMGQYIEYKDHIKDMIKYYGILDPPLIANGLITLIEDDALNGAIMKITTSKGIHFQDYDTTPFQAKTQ
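NADH formation kinetics: reaction with 30 uM PGE2 and 1 mM NAD+ (final), 20 nM enzyme, Tris-HCl pH 8 with Tween 20, after 15 min compound preincubation at room temperature. Fluorescence change, last versus first of five reads.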
IMPase cell inh: qHTS Assay for Identifying the Cell-Membrane Permeable IMPase Inhibitors. Inositol monophosphatase 1 (Rattus norvegicus), P97697. 120,000 tested, under 10 active. inhibition (IP1 accumulation), % at 46.1 µM. AID 901, 2007. CHO-M1 cells, IP1 accumulation, HTRF TR-FRET ratio; active = well fitted curve in the direction sought with a large enough effect in the signal ratio, not every such curve was filed as active; inconclusive = small, poorly fitted or top-dose-only effect, or a change in a side signal; inactive = no such curve, though single readings can be large or run the other way; the % refers to the signal ratio;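 also: cells stimulated with carbachol in lithium chloride buffer; plate controls were DMSO basal wells for no effect and reference inhibitor wells for full effect; higher means more IMPase inhibition seen as more IP1 and lower FRET ratio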
Target sequence (P97697 whole entry, looked up): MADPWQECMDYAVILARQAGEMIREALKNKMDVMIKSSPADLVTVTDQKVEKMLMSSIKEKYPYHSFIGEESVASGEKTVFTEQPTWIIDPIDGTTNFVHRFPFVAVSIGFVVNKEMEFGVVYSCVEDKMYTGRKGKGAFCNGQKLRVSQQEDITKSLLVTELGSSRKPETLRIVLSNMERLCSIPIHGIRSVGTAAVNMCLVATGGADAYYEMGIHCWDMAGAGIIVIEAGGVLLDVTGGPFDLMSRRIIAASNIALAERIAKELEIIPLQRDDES
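Cellular IMPase inhibition is scored as a rise in cytosolic IP1, detected by competitive TR-FRET between d2-labelled IP1 and a europium anti-IP1 antibody. M1-expressing CHO cells were stimulated with carbachol for 30 min at 37C, with lithium (50 mM LiCl) present in the buffer.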
ALDH1A1 inh: qHTS Assay for Inhibitors of Aldehyde Dehydrogenase 1 (ALDH1A1); Purified ALDH1A1, NADH fluorescence, propionaldehyde substrate; Potency, µM (top dose mostly 75.3 µM), inactives show at the top dose activity, negative = inhibition, most hits filed as inhibitors; 220,000 tested, 7.3% active;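 also: potency is read from the fitted curve at half-maximal effect; plate controls were no enzyme wells and a reference inhibitor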
IMPase Li inh: qHTS Assay for Identifying the Cell-Membrane Permeable IMPase Inhibitors: Potentiation with Lithium | CHO-M1 cells, IP1 TR-FRET (IP-One), carbachol + lithium | Potency, µM (highest dose often 59.4 µM), without a hit: at the top dose activity, negative = IMPase inhibition, usual class: inhibitors | 210,000 tested, 0.35% active | AID 1457, 2008; active = well fitted inhibition curve with a large enough effect; inconclusive = small, poorly fitted or top-dose-only effect; inactive = no such curve, though single readings can be large or run the other way;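 also: IP1 builds up when IMPase is blocked and the TR-FRET signal falls; potency is read from the fitted curve at half-maximal effect; plate controls were basal vehicle for no effect and high inhibitor control for full effect; nearly all actives have a fitted effect of over 50% in size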
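Concentration–response in CHO-M1 cells, lithium-potentiated; 30 min at 37C. IP1 detected by competitive TR-FRET after 10 min lysis at RT. Hill-fitted AC50.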
* marks the source's active call; other numbers are inactive results; ? = inconclusive; nt = not tested or not shown; ! = a repeat was not active; [ ] = dose if it differs, or a comment. Most compounds without a hit are left out; they make up all but 11% or so of the library. Unless noted, calls follow the shape of the dose curve; as a rule, active = well fitted inhibition curve with a large enough effect (not every such curve was filed as active); inconclusive = small, poorly fitted or top-dose-only effect, or another doubt; inactive = no such curve, though single readings can be large or run the other way. Unless noted, % is scaled to controls: 0 for no effect and ±100 for the full control effect.

SMILES	PNC assembly inh	HPGD block	IMPase cell inh	ALDH1A1 inh	IMPase Li inh
O=C(NC(=S)Nc1cccc(NC(=O)c2ccccc2)c1)c1cccc([N+](=O)[O-])c1	6	-5%	nt	?	4%
COC(=O)N[C@@H](/C=C/c1ccccc1)C[N+](=O)[O-]	nt	-7%	nt	8%	4%
CCCCOc1ccc(Cc2n[nH]c(=S)n2N)cc1	62	2.5µM*	nt	10%	4%
CCCOc1ccc(NC(=O)CC2C(=O)N(CC)C(=S)N2CCNC(C)=O)cc1 (stereo not given)	-113*	-3%	nt	-1%	-4%
CCOC(=O)c1c(CC(C)C)csc1NC(=O)CCl	24	-8%	7	8.9µM*	21%[38.3 µM]
Cc1c(OCc2ccccc2)c(=O)ccn1Cc1ccc(Cl)cc1	18	-7%	5	-7%	8%[38.3 µM]
CC(=O)Nc1ccc(S(=O)(=O)NCc2ccc(C)cc2)cc1	-110*	-15%	0	-8%	20%[38.3 µM]
COC(=O)c1ccccc1NC(=O)CN(C)S(=O)(=O)c1cc(C)ccc1OC	29	-13%	7	?	33%[38.3 µM]
O=C(CCN1CCC(c2ccccc2)C1)c1cccs1 (stereo not given)	-11	-28%	17	0.13µM*	31%[38.3 µM]
CC(C)CN1CC[C@@]2(CCCN(C(=O)c3cc(C(F)(F)F)cc(C(F)(F)F)c3)C2)C1	nt	1%	nt	5%	4%
Cc1ccc(S(=O)(=O)/N=C2/C=C(Sc3ncn[nH]3)C(=O)c3ccccc32)c(C)c1	17	1.4µM*	nt	13µM*	30%
Cc1ccc(S(N)(=O)=O)cc1NC(=O)/C=C/c1ccc2c(c1)OCO2	nt	nt	nt	-7%	2%
Cn1c(=O)c2cn(Cc3ccc(Cl)cc3)cc2n(C)c1=O	?	-14%	3	2%	21%[38.3 µM]
COC(=O)c1nnc(SC)nc1C(=O)OC	nt	-3%	nt	2%	18%
CCOC(=O)c1c(C)[nH]c(C)c1C(=O)CN1C(=O)NC2(CCC(C)CC2)C1=O (stereo not given)	?	-1%	-5	1%	14%[38.3 µM]
O=C(Cc1csc(NC(=O)c2ccc(F)cc2)n1)NO	nt	nt	nt	6%	-4%
CCOc1ccc(NC(=O)CC2C(=O)N(CC)C(=S)N2CCNC(C)=O)cc1 (stereo not given)	11	-6%	nt	-7%	3%
Cc1c(NC(=O)C(C)OC(=O)c2sc3ccccc3c2Cl)c(=O)n(-c2ccccc2)n1C (stereo not given)	-116*	-9%	nt	-4%	-28%
CCC(C)NC(=O)CSc1nc2c(sc3ccccc32)c(=O)n1CCCN1CCOCC1 (stereo not given)	-26	?	-6	-9%	4%[38.3 µM]
CCOC(=O)C1(C)/C(=N/Nc2ccccc2OC)C(=O)C(=O)N1c1ccccc1 (stereo not given)	nt	nt	nt	24µM*	4%
O=C(C[n+]1ccc(C(=O)NCc2ccccc2)cc1)c1ccc2c(c1)OCCO2	nt	nt	nt	3.5µM*	15%
COCCn1c(=O)c(-c2ccc(OC)cc2)nc2cnc(Nc3cccc(OC)c3)nc21	nt	-7%	nt	0%	-12%
c1ccc2c[n+](CCCC[n+]3ccc4ccccc4c3)ccc2c1	nt	-4%	nt	-3%[13.5 µM]	12%
CC(C)Cn1c(Cc2ccccc2)n[nH]c1=S	0	-24%	4	16µM*	33%[38.3 µM]
CCN(CC)CCCC(C)Nc1nc(C)cc(Nc2ccc3nc(C)cc(N)c3c2)n1 (stereo not given)	nt	-8%	nt	-10%	6%
SMILES	PNC assembly inh	HPGD block	IMPase cell inh	ALDH1A1 inh	IMPase Li inh
Cc1ccc(/C(O)=C2/C(=O)C(=O)OC2c2ccc(Cl)cc2)cc1 (stereo not given)	18	-7%	-24	?	?
O=[N+]([O-])c1ccc(/C=N/n2c(COc3ccccc3)n[nH]c2=S)cc1	?	5µM*	12	28µM*	-9%[38.3 µM]
O=C(NCc1ccco1)C12CN(Cc3ccccc3)CC1C(c1cccc([N+](=O)[O-])c1)=NO2 (stereo not given)	-86*	-9%	3	-6%	21%[38.3 µM]
CCCCCCCCCCCC1=C(O)C(=O)C=C(O)C1=O	nt	14µM*!	25	24µM*	29%
COc1ccccc1-c1ccc(=O)n(CC(=O)Nc2ccc(C(=O)N3CCCC3)cc2)n1	-11	14µM*	-5	?	-11%[38.3 µM]
Cc1sc(NC(=O)c2sc3nc4c(C)cccc4cc3c2N)c(C#N)c1C	?	7.1µM*	-4	2.8µM*	-20%[38.3 µM]
C=CCNS(=O)(=O)c1nc(C)c(Cl)c(C)c1C#N	-85*	-13%	-14	-4%	15%[38.3 µM]
O=C(NCCSc1c(-c2ccccc2)[nH]c2ccccc12)c1cc2ccccc2oc1=O	-86*	-15%	nt	8%	8%
OC(CNCc1ccccc1)Cn1ccc2ccccc21 (stereo not given)	47	-12%	nt	?	3%
Cc1cc(C)c(S(C)(=O)=O)c(Oc2ccccc2C)n1	59	28µM*	9	10%	8%[38.3 µM]
CC1CN=C(N(C(=O)Nc2ccccc2)C(C)C)S1 (stereo not given)	263	-11%	-2	4%	-4%
O=CN/C=C/c1cc(F)cc(F)c1F	nt	-2%	nt	-13%	10%
CC1(C(=O)O)NCCc2cc(O)c(O)cc21 (stereo not given)	nt	nt	nt	?	9%
COc1cc(C(=O)N/N=C/c2cc([N+](=O)[O-])cs2)cc(OC)c1OC	-103*	-8%	nt	?	4%
CC(C)n1cc(/C=N/NC(=O)COc2cccc3cccnc23)c2ccccc21	-13	nt	9	?	nt
CCC(=O)Nc1nc(-c2ccc3c(c2)CC(C)N3S(C)(=O)=O)cs1 (stereo not given)	nt	nt	nt	8%	6%
Cc1cc(NC(=O)C2CCN(S(=O)(=O)c3cnc[nH]3)CC2)ccc1Br	23	3%	8	12%	8%[38.3 µM]
Cn1c(CC(=O)Nc2ccc(Cl)c(Cl)c2)nnc1SCC(=O)N1CCN(c2ccccc2)CC1	?	0%	4	-2%	-9%[38.3 µM]
Cc1ccc(Cn2c(=O)c3c(nc4n3CCN4Cc3ccco3)n(C)c2=O)cc1	-100*	-16%	-2	?	2%
O=C(c1csnn1)N1CCC2(CCN(Cc3ccccc3)CC2)CC1	nt	-9%	nt	0%	31%
CSc1ccccc1NC(=O)COc1ccccc1Cl	60	25µM*	2	-12%	14%[38.3 µM]
Cc1ccc2c(C)c(C(=O)N(Cc3ccc(Cl)cc3)C3CCS(=O)(=O)C3)oc2c1 (stereo not given)	nt	nt	-1	nt	nt
CC(=O)NC(C)C(=O)OCC(=O)Nc1ccc(Br)cc1 (stereo not given)	-6	-11%	7	?	-7%[38.3 µM]
